Experimental data as given in PubChem BioAssay (NCATS).
Results filed as inconclusive are left out. Entries that show only a call come without a potency. Calls of active or inactive are those of the source. Calls follow the shape of the dose curve; as a rule, active = well fitted curve in the direction sought with a large enough effect; inconclusive = small, poorly fitted or top-dose-only effect, or another doubt; inactive = no such curve, though single readings can be large; an effect the other way counts as inactive or inconclusive.

Key:
[1] = target: Tyrosine-protein kinase Yes (Homo sapiens) (UniProt P07947); experiment: qHTS for small molecule inhibitors of Yes1 kinase: Primary Screen (AID 686947); also: nearly all actives have a fitted effect of over 60% in size; also: potency is read from the fitted curve at half-maximal effect
Tyrosine-protein kinase Yes (Homo sapiens), sequence (P07947 whole entry, looked up): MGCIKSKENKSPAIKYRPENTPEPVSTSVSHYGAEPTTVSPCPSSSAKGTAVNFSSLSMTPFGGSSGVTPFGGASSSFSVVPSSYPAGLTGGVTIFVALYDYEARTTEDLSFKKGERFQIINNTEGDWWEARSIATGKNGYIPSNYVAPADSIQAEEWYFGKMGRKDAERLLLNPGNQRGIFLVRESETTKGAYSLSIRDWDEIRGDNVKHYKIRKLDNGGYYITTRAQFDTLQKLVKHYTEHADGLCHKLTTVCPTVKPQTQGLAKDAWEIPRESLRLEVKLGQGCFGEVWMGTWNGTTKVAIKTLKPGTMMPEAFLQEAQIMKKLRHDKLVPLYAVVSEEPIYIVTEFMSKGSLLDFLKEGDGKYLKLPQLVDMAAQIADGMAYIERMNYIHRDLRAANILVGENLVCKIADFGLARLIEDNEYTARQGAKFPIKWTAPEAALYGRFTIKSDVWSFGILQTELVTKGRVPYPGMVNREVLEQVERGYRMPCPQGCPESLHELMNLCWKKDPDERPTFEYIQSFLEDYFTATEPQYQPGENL
In short: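 Yes1 (4 nM) preincubated 20 min with compound, then 60 min room-temperature reaction with 0.1 mM ATP and 0.3 mg/mL poly(E4Y) in pH 7.5 Tris, 10 mM MgCl2. ADP measured by ADP-Glo luminescence, normalised to enzyme/no-enzyme controls.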

[2] = qHTS for small molecule inhibitors of Yes1 kinase: Counter Assay (AID 686950);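 also: no kinase present so only ADP-Glo detection of a fixed ADP amount is tested; luminescence from ADP-Glo reporting ADP in a fixed ATP and ADP mixture; series mostly up to about 77 µM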
In short: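 Luminescence read-out from ADP-Glo quantifies a fixed ADP amount (0.02 mM ADP with 0.08 mM ATP) after 60 min at room temperature; signal is normalized between DMSO wells with ATP/ADP and with 0.1 mM ATP alone.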

Structure (SMILES) | Potency [1] | outcome [2]
CS(=O)(=O)CCNCc1ccc(-c2ccc3ncnc(Nc4ccc(OCc5ccccc5)c(Br)c4)c3c2)o1 | 2320 nM (active) | inactive
Cc1ccc(-c2cc3c(NC(=O)C4CC4)ncnc3o2)cc1 | 733 nM (active) | inactive
COc1cccc(-n2ncc3c(NN=Cc4ccc(F)cc4)ncnc32)c1 | 582 nM (active) | inactive
CN(C)CCNC(=O)Nc1ccc(N(C)c2ccnc(Nc3ccc(CS(C)(=O)=O)cc3)n2)cc1 | 7330 nM (active) | inactive
O=C1NC(=O)C(c2cccc(Cl)c2)=C1Nc1ccc(O)c(Cl)c1 | 9230 nM (active) | inactive
Cn1c(-c2nonc2N)nc2cnccc21 | inactive | inactive
